Among the data in PubChem BioAssay (EPA / NIEHS) are outcome and AC50 values, retold here.

Calls of active or inactive are those of the source. Rule for the calls: active = hit-call score of the fitted dose curve at least 0.9, where 1 is the maximum; inactive = score below 0.9.

This assay is described as follows: ATG_GRE_CIS: Attagene CIS-FACTORIAL HepG2 Assay for human Glucocorticoid Response Elements (GRE) (AID 2282947). The conditions noted are these: HepG2 GRE cis-reporter, Attagene multiplex mRNA; actives raise or lower the signal. The protocol: ATG_CIS is a cell-based, multiplexed-readout assay that uses HepG2, a human liver cell line, with measurements taken at 24 hours after chemical dosing in a 24-well plate.ATG_GRE_CIS is one of 52 assay component(s) measured or calculated from the ATG_CIS assay. It is designed to make measurements of mRNA induction, a form of inducible reporter, as detected with fluorescence intensity signals by Reverse transcription polymerase chain reaction (RT-PCR) and Capillary electrophoresis technology.Data from the assay component ATG_GRE_CIS was analyzed into 1 assay endpoint. This assay endpoint, ATG_GRE_CIS, was analyzed with bidirectional fitting relative to DMSO as the negative control and baseline of activity. Using a type of inducible reporter, measures of mRNA for gain or loss-of-signal activity can be used to understand the reporter gene at the transcription factor-level as they relate to the gene NR3C1. Furthermore, this assay endpoint can be referred to as a primary readout, because this assay has produced multiple assay endpoints where this one serves a reporter gene function. To generalize the intended target to other relatable targets, this assay endpoint is annotated to the nuclear receptor intended target family, where the subfamily is steroidal.
Human liver HepG2 cells are transiently transfected with multiple reporter transcription units (MRTUs) in 6-well plates using FuGene 6 reagent (Roche; 3 ml FuGene/1 mg DNA). The MRTU constructs are regulated by a cis-regulating element (promoter). […] A major difference between the CIS and TRANS system is that in CIS activities of endogenous TFs are measured, whereas the TRANS assay evaluates changes in activities of exogenous, chimeric NR-Gal4 proteins. […] At the end of 24 hour incubation, total RNA was isolated using TriZol reagent (Invitrogen). The isolated RNA is then reverse-transcribed using oligo(dT) primer and Mo-MLV reverse transcriptase (Invitrogen) with DNAse I (Ambion) treatment for 30 min. The one-tenth of the produced cDNA was amplified by PCR using Taq DNA polymerase (Invitrogen) and two reporter sequence-specific primers. The PCR products were fluorescently labeled by primer extension with 6-arboxyfluorescein (6-FAM) 5'-labeled reporter sequence-specific primer (2 min at 95 C, 20 s at 68 C and 10 min at 72 C) and these products were digested with 5U of HpaI (New England Biolabs) for 2h at 37 C. The fragments were purified using Qiaquick PCR columns (Qiagen), analyzed on an ABI 3130xL genetic analyzer (Applied Biosystems) with peak positions identified by using a set of X-rhodamine (ROX)-labeled MapMarker1000 molecular weight standards (BioVentures). The raw capillary electrophoresis data was processed using Attagraph software (Attagene).
With `CN(C)Cc1cc(CN(C)C)c(O)c(CN(C)C)c1`, the molecule was classed as inactive.

`COC(Cc1ccccc1)OC`: the molecule was called inactive.

On to `CC(=O)OCCc1ccccc1`, for which the result was inactive.

Consider `Oc1c(Cl)cc(Cl)c(Cl)c1Cl`, for which the molecule was classed as inactive.

Regarding `CCCCC(=O)O`, the result was inactive.

On to `CC=C(C)C(C)=O`, for which the outcome was inactive.

`O=C(Nc1ccccc1)c1cc(Cl)ccc1O`: the result was inactive.

On to `CC(C)(C)N`, for which the result was inactive.

Consider `CCC(C)c1ccccc1` (stereo not given), for which the result was inactive.

Consider `O=C(O)C1CCC(C(=O)O)CC1` (stereo not given), for which the molecule was called inactive.

As for `CC(C)COC(=O)CC(C(=O)OCC(C)C)S(=O)(=O)O` (stereo not given), the call was inactive.

As for `CC(=O)C(C)C`, the call was inactive.

As to `CCCCNS(=O)(=O)c1ccccc1`, the molecule was classed as inactive.

Consider `CCCCCCCCCCCC(C)=O`, for which the result was inactive.

As for `N#CC1(N)CCCCC1`, the result was inactive.

With `CN1CCN(C)CC1`, the call was inactive.

With `O=C(O)c1cc(O)c2ccccc2c1O`, the AC50 was 21.8 µM (active).

As for `CCC(C)(O)CCCC(C)C` (stereo not given), the call was inactive.

In the case of `CCCC=C(C=O)CC`, the outcome was inactive.

In the case of `CCC(C)C(=O)OC` (stereo not given), the molecule was called inactive.

`CC1CCC(=O)C1=O` (stereo not given): the call was inactive.

For `Oc1ccccc1Cc1ccccc1O`, the outcome was inactive.

With `CC(C)=NNC(N)=S`, the molecule was classed as inactive.

Regarding `Cc1c[nH]c(=O)[nH]c1=O`, the result was inactive.

For the molecule `CCCCCCCCCCCC(=O)OCC`, the outcome was inactive.

As for `CC(C)c1cccc(C(C)C)c1N`, the call was inactive.

Consider `CC(=O)OC(C)c1ccccc1` (stereo not given), for which the call was inactive.

Consider `c1ccc(-c2nc3ccccc3[nH]2)cc1`, for which the molecule was classed as inactive.

Turning to `CC(Cl)COP(=O)(OCC(C)Cl)OCC(C)Cl` (stereo not given), the result was inactive.

As to `CC(=O)OC/C=C(/C)CCC=C(C)C`, the molecule was called inactive.

Consider `C[N+](C)(C)CCCNS(=O)(=O)C(F)(F)C(F)(F)C(F)(F)C(F)(F)C(F)(F)C(F)(F)C(F)(F)C(F)(F)F`, for which the result was inactive.

On to `O=S(=O)(O)c1ccc(Nc2nc(Nc3ccc(C=Cc4ccc(Nc5nc(Nc6ccc(S(=O)(=O)O)cc6)nc(N(CCO)CCO)n5)cc4S(=O)(=O)O)c(S(=O)(=O)O)c3)nc(N(CCO)CCO)n2)cc1`, for which the molecule was classed as inactive.

On to `CC/C=C\CCOC(=O)c1ccccc1O`, for which the outcome was inactive.

As for `C=C[C@@]1(C)CC(=O)[C@]2(O)[C@@]3(C)[C@@H](O)CCC(C)(C)[C@@H]3[C@H](O)[C@H](OC(C)=O)[C@@]2(C)O1`, the outcome was inactive.

Turning to `OCCCc1ccccc1`, the outcome was inactive.

For the molecule `CC=CC(=O)OCC(C)C`, the outcome was inactive.

Turning to `Fc1ccc(Br)cc1`, the result was inactive.

As for `C=CC(=O)NCOCCCC`, the call was inactive.

Take `N=C1C=CC(=C(c2ccc(N)cc2)c2ccc(N)cc2)C=C1`: the AC50 is 23.9 µM (active).

Regarding `CC(=O)CC(=O)Nc1ccccc1C`, the call was inactive.

Usually AC50 stands for the midpoint of the concentration-response curve, whichever way the signal moves.
